Drawing on article PMC7862700, “An all-to-all approach to the identification of sequence-specific readers for epigenetic DNA modifications on cytosine”, this text covers binding signal for one sequence.

What all share (assay): DAPPL (digital affinity profiling via proximity ligation, sequencing); 10 mM Tris-HCl pH 7.5, 50 mM NaCl, 1 mM DTT, 4% glycerol, room temperature, 30 min; GST-TFs on glutathione beads, 16-mer random dsDNA library, 0.1% formaldehyde crosslink after washing; high values mean tight binding
The target in assay [1] is T1, FEV (Homo sapiens, UniProt Q99581 1-238).
T1 sequence: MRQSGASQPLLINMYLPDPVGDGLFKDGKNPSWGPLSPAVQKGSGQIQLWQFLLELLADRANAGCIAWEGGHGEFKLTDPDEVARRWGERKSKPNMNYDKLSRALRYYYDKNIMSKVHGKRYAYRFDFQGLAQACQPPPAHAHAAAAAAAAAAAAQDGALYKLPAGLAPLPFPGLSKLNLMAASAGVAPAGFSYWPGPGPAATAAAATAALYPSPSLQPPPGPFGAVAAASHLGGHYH
As to conditions: protein: recombinant; tags: N-terminal GST; dsDNA, one strand shown. The procedure, abridged: (§1)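 Binding signal is defined as a hexamer's read frequency for one factor over its frequency for the tag-only sample. To obtain reads, GST-fused human transcription factors were expressed in yeast, captured on glutathione beads, barcoded with DNA and pooled with that sample. Pools met 200 nmole of a 16-mer random double-stranded DNA library in Tris/NaCl/DTT/glycerol buffer for 30 min at room temperature before washing, 0.1% formaldehyde crosslinking, proximity ligation (BsaI/T4 ligase, 1 h, 37 °C), PCR and Illumina NextSeq500 sequencing.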

Assay [2] has as its target ETV5 (Homo sapiens, UniProt P41161 1-510). The settings on record: protein: recombinant; tags: N-terminal GST; dsDNA, one strand shown. The procedure, abridged:
as §1

In assay [3] the target is HSF1 (Homo sapiens, UniProt Q00613 1-529). As to conditions: protein: recombinant; tags: N-terminal GST; chain copies: 3; dsDNA, one strand shown. Summed up:
as §1

Assay [4] addresses T2, SPIC (Homo sapiens, UniProt Q8N5J4 1-248).
T2 sequence: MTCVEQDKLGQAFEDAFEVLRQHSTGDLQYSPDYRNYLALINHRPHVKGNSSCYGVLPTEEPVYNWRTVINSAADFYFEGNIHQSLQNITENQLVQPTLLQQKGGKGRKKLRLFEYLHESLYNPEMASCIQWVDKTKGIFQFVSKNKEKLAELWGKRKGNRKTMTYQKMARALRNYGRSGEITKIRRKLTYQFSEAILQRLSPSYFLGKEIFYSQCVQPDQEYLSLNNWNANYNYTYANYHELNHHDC
The settings on record: protein: recombinant; tags: N-terminal GST; dsDNA, one strand shown. The procedure, abridged:
as §1

Assay [5] has as its target ELF4 (Homo sapiens, UniProt Q99607 1-663). The settings on record: protein: recombinant; tags: N-terminal GST; dsDNA, one strand shown. The procedure, abridged:
as §1

For assay [6], the target named is T3, ELK4 (Homo sapiens, UniProt P28324-2 1-405).
T3 sequence: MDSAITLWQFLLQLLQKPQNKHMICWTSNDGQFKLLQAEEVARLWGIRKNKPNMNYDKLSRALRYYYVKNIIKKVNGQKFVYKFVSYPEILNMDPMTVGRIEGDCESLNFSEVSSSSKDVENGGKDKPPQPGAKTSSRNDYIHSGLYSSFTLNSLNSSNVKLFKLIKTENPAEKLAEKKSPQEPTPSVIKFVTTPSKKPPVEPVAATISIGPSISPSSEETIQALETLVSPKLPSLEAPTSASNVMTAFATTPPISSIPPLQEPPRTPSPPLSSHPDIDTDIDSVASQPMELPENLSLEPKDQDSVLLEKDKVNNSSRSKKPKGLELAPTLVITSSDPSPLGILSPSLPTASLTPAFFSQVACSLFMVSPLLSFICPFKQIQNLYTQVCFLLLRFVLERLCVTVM
As to conditions: protein: recombinant; tags: N-terminal GST; dsDNA, one strand shown. Summed up: as §1

Assay [7] deals with T4, ETV2 (Homo sapiens, UniProt O00321 1-342).
T4 sequence: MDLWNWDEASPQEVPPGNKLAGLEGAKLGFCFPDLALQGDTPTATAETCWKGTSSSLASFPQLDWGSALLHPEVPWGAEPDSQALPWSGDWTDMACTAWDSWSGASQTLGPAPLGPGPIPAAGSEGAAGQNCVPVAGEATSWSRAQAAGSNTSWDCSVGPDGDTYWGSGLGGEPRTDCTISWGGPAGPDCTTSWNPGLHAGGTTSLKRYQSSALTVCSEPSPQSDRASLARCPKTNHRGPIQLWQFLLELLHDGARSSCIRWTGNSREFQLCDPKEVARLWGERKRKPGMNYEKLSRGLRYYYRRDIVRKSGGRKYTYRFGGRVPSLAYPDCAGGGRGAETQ
The settings on record: protein: recombinant; tags: N-terminal GST; dsDNA, one strand shown. The procedure, abridged:
as §1

The target of assay [8] is T5, ELF3 (Homo sapiens, UniProt P78545 1-371).
T5 sequence: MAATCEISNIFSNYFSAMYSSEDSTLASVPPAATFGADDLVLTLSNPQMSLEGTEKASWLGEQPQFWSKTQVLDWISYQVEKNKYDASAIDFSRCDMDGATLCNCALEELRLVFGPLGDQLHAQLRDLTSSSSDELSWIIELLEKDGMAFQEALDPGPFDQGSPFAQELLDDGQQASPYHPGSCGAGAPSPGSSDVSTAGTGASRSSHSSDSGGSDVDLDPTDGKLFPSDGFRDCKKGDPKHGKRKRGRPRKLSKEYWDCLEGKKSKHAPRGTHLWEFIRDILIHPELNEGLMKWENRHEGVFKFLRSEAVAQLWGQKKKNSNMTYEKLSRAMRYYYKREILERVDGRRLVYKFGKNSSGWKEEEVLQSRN
As to conditions: protein: recombinant; tags: N-terminal GST; dsDNA, one strand shown. The procedure, abridged: as §1

For assay [9], the target named is CRX (Homo sapiens, UniProt O43186 1-299). The settings on record: protein: recombinant; tags: N-terminal GST; dsDNA, one strand shown. Summed up:
as §1

For assay [10], the target named is ETV1 (Homo sapiens, UniProt P50549 1-477). As to conditions: protein: recombinant; tags: N-terminal GST; dsDNA, one strand shown. Summed up:
as §1

The target of assay [11] is T6, ERF (Homo sapiens, UniProt P50548 1-548).
T6 sequence: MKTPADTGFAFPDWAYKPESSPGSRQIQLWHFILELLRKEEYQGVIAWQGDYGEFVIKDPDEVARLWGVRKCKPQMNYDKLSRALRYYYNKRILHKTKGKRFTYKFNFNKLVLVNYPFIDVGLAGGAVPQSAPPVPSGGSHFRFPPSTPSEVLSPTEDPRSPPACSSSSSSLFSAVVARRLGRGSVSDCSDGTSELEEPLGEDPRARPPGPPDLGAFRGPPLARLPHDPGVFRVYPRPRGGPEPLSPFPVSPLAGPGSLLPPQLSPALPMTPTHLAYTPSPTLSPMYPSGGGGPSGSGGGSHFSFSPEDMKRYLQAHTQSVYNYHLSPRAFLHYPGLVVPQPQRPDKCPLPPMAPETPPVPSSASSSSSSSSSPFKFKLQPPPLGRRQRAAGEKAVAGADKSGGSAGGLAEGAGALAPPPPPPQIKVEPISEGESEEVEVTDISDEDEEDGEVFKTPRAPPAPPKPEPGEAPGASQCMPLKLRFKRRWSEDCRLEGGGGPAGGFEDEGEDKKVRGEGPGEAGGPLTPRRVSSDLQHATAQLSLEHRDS
The settings on record: protein: recombinant; tags: N-terminal GST; dsDNA, one strand shown. Summed up: as §1

For assay [12], the target named is T7, ETV3L (Homo sapiens, UniProt Q6ZN32 1-361).
T7 sequence: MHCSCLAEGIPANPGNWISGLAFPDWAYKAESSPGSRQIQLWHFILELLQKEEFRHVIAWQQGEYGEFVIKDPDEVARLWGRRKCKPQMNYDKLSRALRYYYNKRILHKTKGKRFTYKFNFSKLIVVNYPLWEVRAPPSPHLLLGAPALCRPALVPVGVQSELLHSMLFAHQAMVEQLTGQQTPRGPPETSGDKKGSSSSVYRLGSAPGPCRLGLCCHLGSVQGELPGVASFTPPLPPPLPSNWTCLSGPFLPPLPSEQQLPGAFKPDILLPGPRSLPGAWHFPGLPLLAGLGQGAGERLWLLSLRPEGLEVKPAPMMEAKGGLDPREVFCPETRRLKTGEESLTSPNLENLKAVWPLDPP
The settings on record: protein: recombinant; tags: N-terminal GST; dsDNA, one strand shown. Summed up:
as §1

Assay [13] concerns the target T8, ETS2 (Homo sapiens, UniProt P15036 1-469).
T8 sequence: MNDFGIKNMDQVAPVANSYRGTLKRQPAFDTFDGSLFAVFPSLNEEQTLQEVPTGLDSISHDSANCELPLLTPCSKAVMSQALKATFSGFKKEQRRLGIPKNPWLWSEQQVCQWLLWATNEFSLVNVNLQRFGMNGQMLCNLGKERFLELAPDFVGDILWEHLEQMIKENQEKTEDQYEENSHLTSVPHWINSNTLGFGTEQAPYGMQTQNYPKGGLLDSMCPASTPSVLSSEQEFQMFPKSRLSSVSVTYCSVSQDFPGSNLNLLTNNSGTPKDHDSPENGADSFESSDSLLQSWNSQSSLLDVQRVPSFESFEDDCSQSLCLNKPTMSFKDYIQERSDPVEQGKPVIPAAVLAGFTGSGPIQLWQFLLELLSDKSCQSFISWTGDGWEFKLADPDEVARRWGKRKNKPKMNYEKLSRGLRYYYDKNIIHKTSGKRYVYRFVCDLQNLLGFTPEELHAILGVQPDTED
As to conditions: protein: recombinant; tags: N-terminal GST; dsDNA, one strand shown. The procedure, abridged: as §1

Assay [14] deals with T9, SPDEF (Homo sapiens, UniProt O95238 1-335).
T9 sequence: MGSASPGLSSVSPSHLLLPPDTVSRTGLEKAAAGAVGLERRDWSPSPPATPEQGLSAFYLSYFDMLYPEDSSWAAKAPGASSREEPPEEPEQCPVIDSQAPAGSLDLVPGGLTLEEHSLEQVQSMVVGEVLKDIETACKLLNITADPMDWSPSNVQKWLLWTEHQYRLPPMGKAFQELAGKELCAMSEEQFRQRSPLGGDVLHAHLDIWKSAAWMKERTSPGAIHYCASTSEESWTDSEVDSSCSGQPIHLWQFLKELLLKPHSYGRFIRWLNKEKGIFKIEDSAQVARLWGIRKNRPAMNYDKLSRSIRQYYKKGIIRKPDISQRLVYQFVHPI
The settings on record: protein: recombinant; tags: N-terminal GST; dsDNA, one strand shown. The procedure, abridged: as §1

Assay [15] deals with T10, ETV7 (Homo sapiens, UniProt Q9Y603 1-341).
T10 sequence: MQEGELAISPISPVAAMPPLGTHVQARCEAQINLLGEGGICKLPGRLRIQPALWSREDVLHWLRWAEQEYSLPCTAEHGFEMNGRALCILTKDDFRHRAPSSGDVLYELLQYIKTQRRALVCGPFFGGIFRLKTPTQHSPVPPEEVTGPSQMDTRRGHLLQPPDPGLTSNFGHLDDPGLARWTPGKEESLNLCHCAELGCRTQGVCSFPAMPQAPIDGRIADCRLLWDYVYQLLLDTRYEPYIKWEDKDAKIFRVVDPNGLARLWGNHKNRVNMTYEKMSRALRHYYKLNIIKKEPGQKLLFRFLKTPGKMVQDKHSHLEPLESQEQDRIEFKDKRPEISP
As to conditions: protein: recombinant; tags: N-terminal GST; dsDNA, one strand shown. The procedure, abridged: as §1

For assay [16], the target named is T11, ELF5 (Homo sapiens, UniProt Q9UKW6-2 1-255).
T11 sequence: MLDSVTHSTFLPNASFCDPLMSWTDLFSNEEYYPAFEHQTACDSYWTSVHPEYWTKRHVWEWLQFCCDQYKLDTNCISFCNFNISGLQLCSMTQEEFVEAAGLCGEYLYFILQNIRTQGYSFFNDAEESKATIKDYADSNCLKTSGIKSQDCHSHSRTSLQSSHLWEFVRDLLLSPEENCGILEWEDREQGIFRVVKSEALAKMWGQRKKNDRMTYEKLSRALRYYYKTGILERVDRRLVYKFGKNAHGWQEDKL
The settings on record: protein: recombinant; tags: N-terminal GST; dsDNA, one strand shown. Summed up:
as §1

Assay [17] concerns the target T12, ETV3 (Homo sapiens, UniProt P41162-2 1-143).
T12 sequence: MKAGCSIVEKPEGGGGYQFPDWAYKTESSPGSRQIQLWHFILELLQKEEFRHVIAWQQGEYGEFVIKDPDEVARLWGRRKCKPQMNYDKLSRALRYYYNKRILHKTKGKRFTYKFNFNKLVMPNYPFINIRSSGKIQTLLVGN
The settings on record: protein: recombinant; tags: N-terminal GST; dsDNA, one strand shown. Summed up:
as §1

For assay [18], the target named is ETV6 (Homo sapiens, UniProt P41212 1-452). As to conditions: protein: recombinant; tags: N-terminal GST; dsDNA, one strand shown. The procedure, abridged:
as §1

Sequence of CRX (O43186 whole entry): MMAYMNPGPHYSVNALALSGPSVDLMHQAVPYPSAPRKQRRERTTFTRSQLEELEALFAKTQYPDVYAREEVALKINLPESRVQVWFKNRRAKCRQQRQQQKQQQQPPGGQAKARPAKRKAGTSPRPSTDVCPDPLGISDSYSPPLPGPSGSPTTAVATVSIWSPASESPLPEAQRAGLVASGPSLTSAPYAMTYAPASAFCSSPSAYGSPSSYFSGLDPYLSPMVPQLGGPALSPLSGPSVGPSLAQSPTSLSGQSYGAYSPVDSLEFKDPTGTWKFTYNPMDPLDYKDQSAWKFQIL
Sequence of ETV5 (P41161 whole entry): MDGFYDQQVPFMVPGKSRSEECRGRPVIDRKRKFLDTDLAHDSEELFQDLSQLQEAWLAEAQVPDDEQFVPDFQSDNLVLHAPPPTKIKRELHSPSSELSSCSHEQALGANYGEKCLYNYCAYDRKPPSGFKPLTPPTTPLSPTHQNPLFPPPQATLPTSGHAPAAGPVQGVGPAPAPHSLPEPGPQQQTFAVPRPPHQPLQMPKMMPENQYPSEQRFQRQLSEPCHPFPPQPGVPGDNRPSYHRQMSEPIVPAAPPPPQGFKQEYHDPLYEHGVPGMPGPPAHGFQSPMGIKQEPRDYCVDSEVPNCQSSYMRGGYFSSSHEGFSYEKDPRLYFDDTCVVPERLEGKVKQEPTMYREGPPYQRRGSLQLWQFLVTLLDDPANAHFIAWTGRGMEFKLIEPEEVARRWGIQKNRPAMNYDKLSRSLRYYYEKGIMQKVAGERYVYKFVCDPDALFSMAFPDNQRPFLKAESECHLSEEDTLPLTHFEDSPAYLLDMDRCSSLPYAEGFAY
Sequence of ETV6 (P41212 whole entry): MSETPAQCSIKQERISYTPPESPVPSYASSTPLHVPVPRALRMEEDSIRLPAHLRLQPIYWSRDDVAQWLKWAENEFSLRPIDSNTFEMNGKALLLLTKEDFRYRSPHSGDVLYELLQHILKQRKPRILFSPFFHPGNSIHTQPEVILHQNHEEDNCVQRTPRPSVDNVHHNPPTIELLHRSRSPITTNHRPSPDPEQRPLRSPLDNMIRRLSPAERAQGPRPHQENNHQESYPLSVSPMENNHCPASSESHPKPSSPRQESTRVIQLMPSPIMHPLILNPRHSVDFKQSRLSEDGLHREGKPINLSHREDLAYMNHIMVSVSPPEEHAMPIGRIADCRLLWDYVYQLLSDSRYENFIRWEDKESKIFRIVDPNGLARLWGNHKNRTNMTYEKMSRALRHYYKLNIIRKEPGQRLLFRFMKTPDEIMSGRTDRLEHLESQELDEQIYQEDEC
Sequence of ETV1 (P50549 whole entry): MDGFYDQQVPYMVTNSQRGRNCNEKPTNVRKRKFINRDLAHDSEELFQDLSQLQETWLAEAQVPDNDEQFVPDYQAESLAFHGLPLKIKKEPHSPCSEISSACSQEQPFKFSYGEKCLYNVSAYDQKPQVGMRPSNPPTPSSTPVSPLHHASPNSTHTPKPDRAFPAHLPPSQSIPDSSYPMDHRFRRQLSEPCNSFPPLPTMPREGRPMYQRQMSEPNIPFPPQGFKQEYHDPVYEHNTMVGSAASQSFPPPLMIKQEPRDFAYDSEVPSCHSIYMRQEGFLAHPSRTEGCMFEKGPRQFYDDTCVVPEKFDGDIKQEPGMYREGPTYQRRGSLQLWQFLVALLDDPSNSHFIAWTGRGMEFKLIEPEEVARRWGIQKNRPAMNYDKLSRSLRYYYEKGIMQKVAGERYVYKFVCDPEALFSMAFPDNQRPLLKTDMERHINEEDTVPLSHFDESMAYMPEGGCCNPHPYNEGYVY
Sequence of ELF4 (Q99607 whole entry): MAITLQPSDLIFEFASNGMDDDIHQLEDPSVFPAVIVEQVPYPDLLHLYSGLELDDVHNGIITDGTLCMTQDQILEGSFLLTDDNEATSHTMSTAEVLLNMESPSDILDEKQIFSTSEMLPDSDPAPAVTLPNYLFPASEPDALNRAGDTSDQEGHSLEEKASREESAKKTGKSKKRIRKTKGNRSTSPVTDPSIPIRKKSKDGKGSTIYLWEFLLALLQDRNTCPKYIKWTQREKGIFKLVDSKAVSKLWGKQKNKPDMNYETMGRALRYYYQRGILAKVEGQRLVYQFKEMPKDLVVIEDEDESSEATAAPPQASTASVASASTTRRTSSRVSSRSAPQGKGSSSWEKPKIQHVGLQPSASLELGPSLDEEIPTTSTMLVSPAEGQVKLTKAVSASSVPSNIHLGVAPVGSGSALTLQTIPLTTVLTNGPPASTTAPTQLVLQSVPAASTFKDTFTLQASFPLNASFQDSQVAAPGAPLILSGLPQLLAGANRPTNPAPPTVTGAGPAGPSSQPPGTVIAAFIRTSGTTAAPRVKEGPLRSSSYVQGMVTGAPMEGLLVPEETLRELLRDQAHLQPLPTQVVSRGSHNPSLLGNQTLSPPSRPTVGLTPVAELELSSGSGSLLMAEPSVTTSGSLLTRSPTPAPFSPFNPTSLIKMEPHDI
Sequence of HSF1 (Q00613 whole entry): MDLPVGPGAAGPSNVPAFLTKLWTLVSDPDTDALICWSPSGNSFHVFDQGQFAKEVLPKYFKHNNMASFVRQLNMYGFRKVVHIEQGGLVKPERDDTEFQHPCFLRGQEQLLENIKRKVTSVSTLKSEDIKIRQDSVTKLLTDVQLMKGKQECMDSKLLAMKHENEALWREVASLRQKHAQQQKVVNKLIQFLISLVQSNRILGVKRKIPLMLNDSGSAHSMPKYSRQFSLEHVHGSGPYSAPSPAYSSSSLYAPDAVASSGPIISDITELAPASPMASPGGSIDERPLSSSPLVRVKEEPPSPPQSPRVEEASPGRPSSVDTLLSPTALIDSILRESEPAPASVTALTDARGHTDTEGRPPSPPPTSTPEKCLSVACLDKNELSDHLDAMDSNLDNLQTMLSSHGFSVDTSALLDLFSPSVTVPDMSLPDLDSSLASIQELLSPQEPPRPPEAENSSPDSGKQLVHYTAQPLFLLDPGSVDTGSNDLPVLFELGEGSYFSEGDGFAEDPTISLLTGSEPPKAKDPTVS

On to AACTAG, for which the binding signal was 1.14 fold enrichment (6-mer frequency, TF over GST control) in [1]; 1.15 fold enrichment (6-mer frequency, TF over GST control) in assay [2]; 1.37 fold enrichment (6-mer frequency, TF over GST control) in assay [3]; 1.2 fold enrichment (6-mer frequency, TF over GST control) in assay [4]; 1.19 fold enrichment (6-mer frequency, TF over GST control) in assay [5]; 1.02 fold enrichment (6-mer frequency, TF over GST control) in assay [6]. Besides, the binding signal in assay [7] is 1.35 fold enrichment (6-mer frequency, TF over GST control); in [8], 1.1 fold enrichment (6-mer frequency, TF over GST control); in assay [9], 1.11 fold enrichment (6-mer frequency, TF over GST control); in assay [10], 1.15 fold enrichment (6-mer frequency, TF over GST control); in assay [11] it was 1.16 fold enrichment (6-mer frequency, TF over GST control); in [12] it was 1.09 fold enrichment (6-mer frequency, TF over GST control). The binding signal in assay [13] was 1.11 fold enrichment (6-mer frequency, TF over GST control); in assay [14], 1.08 fold enrichment (6-mer frequency, TF over GST control); in assay [15], 1.1 fold enrichment (6-mer frequency, TF over GST control); in assay [16] it was 1.13 fold enrichment (6-mer frequency, TF over GST control); in assay [17] it was 1.14 fold enrichment (6-mer frequency, TF over GST control); in assay [18], 1.15 fold enrichment (6-mer frequency, TF over GST control).
